Test [1] in a line: inhibitors of TNFa-induced NFkB p65 translocation, primary screen, imaging, HUVEC, MLSMR starter and 10KST1 sets (AID 438;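 active = inhibition above 20% together with a positive visual image hit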;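 also: compound added about 3h40 before a 20 min TNFalpha stimulation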;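 as to inhibition: signal is the nuclear over cytoplasmic p65 intensity ratio per well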). The note with it: HUVEC TNFa-induced p65 nuclear translocation; cell count: measured here: nuclei count (cytotoxicity indicator), at 2.08 µM; inhibition: at 2 µM, stronger effect = higher value, 0% TNFa-plus-vehicle, 100% no-TNFa wells.
A short description of test [2]: inhibitors of mutant huntingtin aggregation, primary screen, imaging, exon1htt(103Q)mCFP cells, high-content imaging (AID 483;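 active = visual image review flags a hit and inhibition of aggregation exceeds 20%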;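 also: compound exposure lasted 3 days before fixation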;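 as to nuclei count: percent of the per-plate median nuclei count of sample wells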). Particulars: exon1htt(103Q)mCFP cell line, aggregate imaging, at 2 µM; inhibition of aggregation: stronger effect = higher value; nuclei count: measured here: cell count, toxicity.
Test [3] is described as follows: inhibitors of E-selectin induction by TNFa, primary screen, imaging, HUVEC, immunofluorescence, MLSMR starter and 10KST1 sets (AID 487;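 active = visually confirmed hit in the image check and inhibition above 20%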;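 as to inhibition: signal is fraction of cell area covered by stained E-selectin grains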;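 as to nuclei count: 100% = median nuclei count of all wells on the same plate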). The note with it: HUVEC TNFalpha-induced E-selectin immunofluorescence imaging, at 2 µM; inhibition: stronger effect = higher value; nuclei count: measured here: cell number, toxicity.
The target of test [4] is Voltage-gated potassium channel subunit beta-2 (Rattus norvegicus) (UniProt P62483). Briefly: KvBeta enzyme negative modulators, primary screen, biochemical, NADPH fluorescence (AID 622;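 active = fluorescence slope higher than the sample average by over 3 SD, cut at about -0.22 in these data, passing the limit was not always enough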;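 also: slope of raw intensity against log time taken from 70 to 1610 s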). The note with it: recombinant KvBeta, 4-cyanobenzaldehyde reduction, at 10 µM, stronger effect = higher value.
The target is the same in test [5]. As to the kind of experiment: KvBeta positive modulators, primary screen, biochemical, NADPH fluorescence (AID 623;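 active = NADPH fluorescence slope more negative than the mean of all samples by about 3 SD, 99.7% confidence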;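 also: fluorescence intensity change per second fitted from 20 to 320 s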). The note with it: Recombinant KvBeta, NADPH fluorescence decrease slope, 10 min; at 10 µM; stronger effect = lower value.
Test [6] concerns the target Alpha-2C adrenergic receptor (Homo sapiens) (UniProt P18825). Briefly: modulators of alpha2C/GIRK thallium flux, primary screen, cell-based, HEK293 alpha2C/GIRK1/2 (AID 624;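 active = fluorescence slope after compound addition differing from the mean of all screened samples at 99.7% confidence, in either direction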;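 also: slope of fluorescence ratio to pre-addition baseline per second over 15 to 24 s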). The note with it: thallium flux BTC fluorescence, at 10 µM, actives lie on both sides.
Test [7] is described as follows: inhibitors of Sendai virus-induced IRF3 signaling, primary screen, TLR/RLR signaling modifier project, cell-based, Sendai virus stimulus, luciferase, 10K MLSCN set (AID 602276).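 Also: firefly luciferase from ISG56 promoter only with Renilla not read in this screen; 0% = Sendai virus plus DMSO and 100% = medium plus DMSO without virus.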 The note with it: HEK293 RL24 IRF3 luciferase reporter, at 10 µM, stronger effect = higher value. In general terms: Reporter assays use an easily measured gene product as a stand-in for the process of interest.

Test [8] is described as follows: inhibitors of poly I:C-induced TLR3 signaling, primary screen, cell-based, poly I:C stimulus, luciferase, 10K MLSCN set (AID 602277;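 active = inhibition of the reporter signal at or above 50%; inactive = inhibition below 50%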). Particulars: HEK293-TLR3 RL24 IRF3 luciferase reporter, at 10 µM, stronger effect = higher value.

Activity calls are given as the source filed them.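 The calls were made as follows, unless noted: active = inhibition at or above 50% at 10 µM; inactive = inhibition below 50%.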

Sequence of Voltage-gated potassium channel subunit beta-2 (Rattus norvegicus) (P62483 whole entry, looked up): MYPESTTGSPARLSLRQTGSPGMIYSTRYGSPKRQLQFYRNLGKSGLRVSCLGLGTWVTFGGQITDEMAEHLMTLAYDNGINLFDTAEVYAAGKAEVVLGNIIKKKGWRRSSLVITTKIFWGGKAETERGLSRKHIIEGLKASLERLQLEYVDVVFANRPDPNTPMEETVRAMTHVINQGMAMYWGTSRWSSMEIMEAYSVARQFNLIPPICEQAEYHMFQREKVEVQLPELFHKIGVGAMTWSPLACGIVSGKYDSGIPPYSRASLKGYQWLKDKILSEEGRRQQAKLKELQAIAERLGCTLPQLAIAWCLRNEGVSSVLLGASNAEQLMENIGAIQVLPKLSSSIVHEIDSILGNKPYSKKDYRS
Sequence of Alpha-2C adrenergic receptor (Homo sapiens) (P18825 whole entry, looked up): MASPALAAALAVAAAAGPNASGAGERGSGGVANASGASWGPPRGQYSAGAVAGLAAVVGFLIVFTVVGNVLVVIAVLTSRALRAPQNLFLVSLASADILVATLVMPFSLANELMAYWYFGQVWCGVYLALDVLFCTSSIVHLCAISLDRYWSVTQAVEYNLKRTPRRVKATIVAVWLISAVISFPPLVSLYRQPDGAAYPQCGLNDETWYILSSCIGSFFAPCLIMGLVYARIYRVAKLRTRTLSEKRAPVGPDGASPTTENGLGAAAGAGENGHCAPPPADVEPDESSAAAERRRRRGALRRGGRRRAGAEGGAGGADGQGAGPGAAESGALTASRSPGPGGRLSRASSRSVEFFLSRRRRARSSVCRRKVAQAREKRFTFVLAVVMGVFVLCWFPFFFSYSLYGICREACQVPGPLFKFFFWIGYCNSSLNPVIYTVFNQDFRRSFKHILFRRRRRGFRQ

The inhibition is the relative decrease from the control value, in per cent. Regarding `Cc1sc2ncnc(SCC(=O)N3CCCC3)c2c1C`, the cell count in test [1] is 369. Besides, the inhibition in test [1] was 3.5% (inactive); in test [3], -32.3% (inactive); in test [7] it was 8.17% (inactive); in test [8], 6.41% (inactive). Moreover, the inhibition of aggregation in test [2] is -6.6% (inactive). For the same molecule, the nuclei count in test [2] worked out at 112%; in test [3], 108%. The fluorescence slope in test [4] was -0.433 (inactive). Besides, in test [5], the NADPH fluorescence slope is -0.000107 (inactive). For the same molecule, the slope in test [6] is 0.00701 (inactive).

As to `COc1cccc(OCCSc2nnc3sc4ccccc4n23)c1`, the cell count in test [1] is 548. Further, the inhibition in test [1] is -6.3% (inactive); in test [3], -24.1% (inactive); in test [7], -10.1% (inactive); in test [8], -31.6% (inactive). For the same molecule, the inhibition of aggregation in test [2] is 0.2% (inactive). For the same molecule, the nuclei count was 89% in test [2] and 127% in test [3]. In test [4], the fluorescence slope is -0.463 (inactive). The NADPH fluorescence slope in test [5] was -0.000108 (inactive). Also, the slope in test [6] is 0.00727 (inactive).

Take `Cc1ccc(Nc2cc(C)nc3ncnn23)c(Cl)c1`: the cell count in test [1] is 551. The inhibition is 7.9% (inactive) in test [1], -65.9% (inactive) in test [3], 6.25% (inactive) in test [7] and 18.4% (inactive) in test [8]. The inhibition of aggregation in test [2] was -2.9% (inactive). The nuclei count in test [2] came to 69.8%; in test [3] it was 104%. Besides, the fluorescence slope in test [4] is -0.491 (inactive). In addition, in test [5], the NADPH fluorescence slope was 4.8e-06 (inactive). Besides, the slope in test [6] was 0.00625 (inactive).

For the molecule `CCOC(=O)c1cc(-c2nnc(-c3ccc(Oc4ccccc4)cc3)o2)c(C)nc1C`, the cell count in test [1] came out at 761. For the same molecule, the inhibition in test [1] was -3.9% (inactive); in test [3], -20.7% (inactive); in test [7], 7.09% (inactive); in test [8] it was 12.2% (inactive). Besides, the inhibition of aggregation in test [2] is 17.5% (inactive). Besides, the nuclei count in test [2] amounted to 102%; in test [3], 110%. Also, the fluorescence slope in test [4] was -0.499 (inactive). The NADPH fluorescence slope in test [5] was -2.6e-05 (inactive). For the same molecule, the slope in test [6] is 0.0114 (active).

Regarding `O=C(Nc1ccc(F)cc1)NC1CCN(Cc2nnnn2Cc2ccco2)CC1`, the cell count in test [1] was 849. Also, the inhibition in test [1] is 0% (inactive); in test [3], -2.9% (inactive); in test [7], -9.98% (inactive); in test [8], 0.354% (inactive). Besides, the inhibition of aggregation in test [2] was -19.5% (inactive). In addition, the nuclei count in test [2] worked out at 94.3%; in test [3], 113%. Also, the fluorescence slope in test [4] was -0.501 (inactive). In addition, in test [5], the NADPH fluorescence slope was -4.4e-05 (inactive). In test [6], the slope was 0.00571 (inactive).

For the molecule `Cc1cccc(NC(=O)c2oc3c(c2C)C(=O)CC(C)(C)C3)n1`, in test [1], the cell count came to 256. The inhibition in test [1] is -4% (inactive); in test [3] it was -63.6% (inactive); in test [7], -18% (inactive); in test [8], -30.8% (inactive). Further, the inhibition of aggregation in test [2] was -4.5% (inactive). The nuclei count in test [2] worked out at 90.8%; in test [3], 93.5%. Also, the fluorescence slope in test [4] was -0.403 (inactive). In addition, the NADPH fluorescence slope in test [5] was -7.1e-05 (inactive). Besides, the slope in test [6] was 0.00548 (inactive).

As for `CCOc1ccc(-c2nc(S(=O)(=O)c3ccccc3)c(NCc3cccnc3)o2)cc1`, the cell count in test [1] was determined as 621. The inhibition in test [1] was 0.6% (inactive); in test [3] it was -59% (inactive); in test [7] it was 0.887% (inactive); in test [8] it was -7.62% (inactive). In addition, the inhibition of aggregation in test [2] was -7.9% (inactive). The nuclei count in test [2] came out at 105%; in test [3], 109%. In test [4], the fluorescence slope was -0.534 (inactive). In test [5], the NADPH fluorescence slope is 3.2e-06 (inactive). The slope in test [6] was 0.00448 (inactive).

Take `Cc1cc(C)n2c(SCC(=O)Nc3cc(C)on3)nnc2n1`: the cell count in test [1] worked out at 335. The inhibition in test [1] is -14.1% (inactive); in test [3] it was 3.6% (inactive); in test [7] it was 11% (inactive); in test [8] it was 22.4% (inactive). The inhibition of aggregation in test [2] was 2.1% (inactive). The nuclei count in test [2] was 71.2%; in test [3], 100%. Also, the fluorescence slope in test [4] is -0.555 (inactive). The NADPH fluorescence slope in test [5] is -2.2e-05 (inactive). Further, the slope in test [6] was 0.00561 (inactive).

With `CCN(CC)C(=O)COc1ccc2oc(C)c(C(=O)OC(C)C)c2c1`, the cell count in test [1] turned out to be 455. Also, the inhibition in test [1] is 12.5% (inactive); in test [3], -25.5% (inactive); in test [7], 2.59% (inactive); in test [8], 17.4% (inactive). In addition, the inhibition of aggregation in test [2] was -21.2% (inactive). Also, the nuclei count is 108% in test [2] and 126% in test [3]. In addition, the fluorescence slope in test [4] is -0.42 (inactive). Besides, the NADPH fluorescence slope in test [5] is 3.2e-05 (inactive). Besides, the slope in test [6] was 0.00275 (inactive).

With `CC(=O)Nc1ccc(NC(=O)C(C)Oc2ccccc2F)cc1` (centres undefined), in test [1], the cell count came out at 321. Moreover, the inhibition in test [1] is 3.9% (inactive); in test [3], 4.3% (inactive); in test [7] it was 9.2% (inactive); in test [8], 12.4% (inactive). The inhibition of aggregation in test [2] was 9.4% (inactive). Also, the nuclei count in test [2] amounted to 104%; in test [3], 112%. Further, in test [4], the fluorescence slope was -0.65 (inactive). Further, the NADPH fluorescence slope in test [5] is 1.9e-05 (inactive). Also, the slope in test [6] is 0.00945 (inactive).

In the case of `O=c1c2nnn(Cc3ccc(Cl)cc3)c2ncn1Cc1ccc(F)cc1`, in test [1], the cell count worked out at 608. Besides, the inhibition in test [1] is -7.9% (inactive); in test [3], -19.2% (inactive); in test [7], 13.6% (inactive); in test [8] it was 20.6% (inactive). The inhibition of aggregation in test [2] was -10.3% (inactive). Also, the nuclei count is 130% in test [2] and 111% in test [3]. In test [4], the fluorescence slope is -0.539 (inactive). The NADPH fluorescence slope in test [5] was -6.1e-05 (inactive). In test [6], the slope was 0.00552 (inactive).

`CC1=C(C(=O)N2CCOCC2)C(c2ccsc2)C2=C(CCCC2=O)N1` (centres undefined): the cell count in test [1] worked out at 326. For the same molecule, the inhibition was -25.2% (inactive) in test [1], -11.7% (inactive) in test [3], 19.4% (inactive) in test [7] and 20.8% (inactive) in test [8]. Also, in test [2], the inhibition of aggregation is 2.7% (inactive). Moreover, the nuclei count in test [2] amounted to 99.6%; in test [3] it was 110%. For the same molecule, in test [4], the fluorescence slope was -0.408 (inactive). Besides, in test [5], the NADPH fluorescence slope was -4.5e-05 (inactive). For the same molecule, the slope in test [6] was 0.00554 (inactive).

As to `Cc1ccc(S(=O)(=O)N2CCN(C(=O)CSC3CCCC3)CC2)c(C)c1`, the cell count in test [1] came to 318. The inhibition in test [1] was 3.7% (inactive); in test [3], -425% (inactive); in test [7], 17.2% (inactive); in test [8], 14.9% (inactive). In addition, in test [2], the inhibition of aggregation is -0.7% (inactive). The nuclei count in test [2] worked out at 93.6%; in test [3], 110%. In addition, the fluorescence slope in test [4] was -0.482 (inactive). For the same molecule, the NADPH fluorescence slope in test [5] was 4.3e-06 (inactive). The slope in test [6] is 0.00451 (inactive).

`COC(=O)C1=CN(C(C)C)C=C(C(=O)OC)C1c1cc2c(cc1Br)OCO2`: the cell count in test [1] stood at 386. The inhibition in test [1] is 8.1% (inactive); in test [3], -70.4% (inactive); in test [7], 5.71% (inactive); in test [8], 11% (inactive). For the same molecule, the inhibition of aggregation in test [2] was 10.8% (inactive). Besides, the nuclei count in test [2] was found to be 104%; in test [3] it was 78.3%. The fluorescence slope in test [4] was -0.365 (inactive). Besides, in test [5], the NADPH fluorescence slope is 2e-05 (inactive). The slope in test [6] is 0.00637 (inactive).

These data come from PubChem BioAssay.
